Molecules are shown by their SMILES. Results filed as inconclusive are left out. Entries that show only a call come without a potency. Some compounds were tested as several samples or in several runs, with calls that do not always agree. The source made the active and inactive calls. The call rests on the fitted dose curve.
Potency means the concentration at half of the fitted maximal effect.

For the test, the target named is Acetylcholinesterase (Homo sapiens) (UniProt P22303). Kind of test: Acetylcholinesterase (AChE) small molecule antagonists: fluorescence cell-based qHTS assay (AID 1347398). Further: nearly all actives have a fitted effect of over 50% in size. Particulars: SH-SY5Y cells; Potency: AChE activity; outcome: AChE activity; series mostly up to 115 µM. The essentials: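 SH-SY5Y, 2,000 cells/well, attached overnight; cmpd 30 min 37 C; acetylthiocholine/Thiolite Green cocktail 40 min RT; fluorescence Ex/Em 490/520 nm.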
Sequence of Acetylcholinesterase (Homo sapiens) (P22303 whole entry, looked up): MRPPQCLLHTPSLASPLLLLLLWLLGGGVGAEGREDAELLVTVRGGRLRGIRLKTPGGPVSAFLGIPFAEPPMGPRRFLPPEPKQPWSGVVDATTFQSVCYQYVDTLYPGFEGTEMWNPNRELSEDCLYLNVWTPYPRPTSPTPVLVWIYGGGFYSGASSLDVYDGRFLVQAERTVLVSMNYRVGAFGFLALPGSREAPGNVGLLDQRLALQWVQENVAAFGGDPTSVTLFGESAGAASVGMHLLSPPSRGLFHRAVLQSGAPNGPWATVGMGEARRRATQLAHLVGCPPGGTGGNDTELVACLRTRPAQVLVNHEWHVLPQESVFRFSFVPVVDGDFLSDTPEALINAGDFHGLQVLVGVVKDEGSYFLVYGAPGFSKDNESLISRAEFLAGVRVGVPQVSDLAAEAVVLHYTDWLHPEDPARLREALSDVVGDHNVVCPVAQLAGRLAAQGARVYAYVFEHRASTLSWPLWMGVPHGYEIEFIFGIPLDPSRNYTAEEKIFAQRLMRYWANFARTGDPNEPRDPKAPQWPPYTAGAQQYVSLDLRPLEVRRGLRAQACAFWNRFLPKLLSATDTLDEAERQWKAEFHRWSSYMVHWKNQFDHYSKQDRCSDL
Background: qHTS replaces the single test concentration by a dilution series.
Turning to `CCCCCC1=CCCC1=O`, the Potency was 22.9 µM (active) and inactive.
For the molecule `O=C(Cl)c1ccc(Cl)cc1Cl`, the Potency result was “inactive”.
On to `O=C(O)c1cccc(C(=O)O)c1`, for which the Potency result is “inactive”.
With `COc1ccc2cc1Oc1cc3c(cc1OC)CC[N+](C)(C)[C@H]3Cc1ccc(cc1)Oc1c(OC)c(OC)cc3c1[C@@H](C2)[N+](C)(C)CC3`, the Potency result was “inactive”.
Turning to `CC/C=C\CCOC(C)OCC` (stereo not given), the Potency entry was “inactive”.
For the molecule `Cc1cc(CCCOc2c(C)cc(-c3noc(C(F)(F)F)n3)cc2C)on1`, the Potency result is “inactive”.
Consider `C[C@]12CCC(=O)C=C1CC[C@@H]1[C@@H]2C(=O)C[C@@]2(C)[C@H]1CC[C@]2(O)C(=O)CO`, for which the Potency entry was “inactive”.
As for `CC(O)C(CO)C(C)O` (stereo not given), the Potency entry is “inactive”.
As to `CSCC[C@H](NC(=O)[C@H](Cc1c[nH]c2ccccc12)NC(=O)CCNC(=O)OC(C)(C)C)C(=O)N[C@@H](CC(=O)O)C(=O)N[C@@H](Cc1ccccc1)C(N)=O`, the Potency entry was “inactive”.
Take `CCc1cccc2c(CCO)c[nH]c12`: the Potency entry is “inactive”.
Turning to `CC(C)(CO)C(O)C(=O)NCCCO` (stereo not given), the Potency result is “inactive”.
With `CC(=O)Nc1ccccc1`, the Potency result was “inactive”.
As to `Cc1cc(Cc2cc(C)cc(C(C)(C)C)c2O)c(O)c(C(C)(C)C)c1`, the Potency entry is “inactive”.
Turning to `C[Si]1(C)O[Si](C)(C)O[Si](C)(C)O[Si](C)(C)O[Si](C)(C)O1`, the Potency entry was “inactive”.
In the case of `CC(C)(C)c1cccc(C(C)(C)C)c1O`, the Potency result was “inactive”.
`OCCCCCCCCCCCCBr`: the Potency result is “inactive”.
`NS(=O)(=O)c1ccccc1OC(F)(F)F`: the Potency entry was “inactive”.
As to `O=C(c1ccc(O)cc1)c1ccc(O)c(O)c1O`, the Potency result was “inactive”.
Turning to `CC(=O)C(=O)O`, the Potency result was “inactive”.
Take `CS(=O)(=O)c1ccc(Cl)cc1`: the Potency result is “inactive”.
The result for `CC(C)CC=O` reads “inactive”; that for `CCCCC(CC)COC(=O)c1ccc(N(C)C)cc1` (stereo not given), “inactive”; that for `CCCCCCCOC(=O)CCC`, “inactive”.
Regarding `CCCCCC[C@@H](CCC)C(=O)O`, the Potency result was “inactive”.
As for `O=C(Cl)c1ccc(C(=O)Cl)cc1`, the Potency entry was “inactive”.
On to `CC(C)CCOC(=O)/C=C/c1ccccc1`, for which the Potency result is “inactive”.
Consider `C=C(C)C(=O)OCCCCCCCC(C)C`, for which the Potency entry is “inactive”.
As to `CCCCCCCCCOS(=O)(=O)O`, the Potency result was “inactive”.
The result for `CCOC(=O)Cn1c(=O)sc2cccc(Cl)c21` reads “inactive”; that for `C/C=C(\C)C(C)=O`, “inactive”; that for `CCCCCC(C)N` (stereo not given), “inactive”.
On to `COc1cccc(OC)c1C(=O)N[C@@H]1C(=O)N2[C@@H]1SC(C)(C)[C@@H]2C(=O)O`, for which the Potency entry is “inactive”.
With `CCCCCCCCn1sc(Cl)c(Cl)c1=O`, the Potency entry was “inactive”.
The entry for `O=C(c1ccccc1)c1cccc(O)c1` is “inactive”.
As to `C[C@H]1[C@H]2CC[C@H]3[C@@H]4CC=C5C[C@@H](N(C)C)CC[C@]5(C)[C@H]4CC[C@]23CN1C`, the Potency result was “inactive”.
The entry for `OCc1ccccc1O` is “inactive”.
Consider `CCc1cccc(C)c1N(C(=O)CS(=O)(=O)O)C(C)COC` (stereo not given), for which the Potency entry is “inactive”.
Take `CC(=O)NNC(C)=O`: the Potency entry was “inactive”.
As to `NC(=O)OCC(COC(N)=O)c1ccccc1`, the Potency result was “inactive”.
Take `O=C(O)c1cc(=O)c2c(OCC(O)COc3cccc4oc(C(=O)O)cc(=O)c34)cccc2o1`: the Potency entry is “inactive”.

The values are drawn from PubChem BioAssay (Tox21).
